According to PubChem BioAssay (Tox21):
Inconclusive results are not listed. The source made the active and inactive calls. Calls follow the shape of the full dose curve.

Experiments:
[1] = molecular target: Acetylcholinesterase (Homo sapiens) (UniProt P22303); assay: Acetylcholinesterase (AChE) small molecule antagonists: colormetric cell-based qHTS assay (AID 1347395); also: nearly all actives have a fitted effect of over 30% in size
Procedure, shortened: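 Colorimetric read-out: DTNB detects thiocholine released when cellular AChE in SH-SY5Y cells hydrolyses acetylthiocholine. Cells attached overnight, received compound for 30 min at 37 C, then substrate mix for 90 min at 37 C.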

[2] = molecular target: Acetylcholinesterase (Homo sapiens) (UniProt P22303); assay: Acetylcholinesterase (AChE) small molecule antagonists: enzyme-based qHTS assay (AID 1347397); details: Potency: AChE enzyme activity inhibition; outcome: AChE enzyme activity inhibition; also: nearly all actives have a fitted effect of over 55% in size
Procedure, shortened: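 Tox21 library chemicals are tested in qHTS format against recombinant human AChE. The enzyme, dispensed at 50 mU/mL, sits with compound for 30 min at room temperature. A DTNB–acetylthiocholine cocktail follows, and colour is read after 10 min.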

[3] = molecular target: Acetylcholinesterase (Homo sapiens) (UniProt P22303); assay: Acetylcholinesterase (AChE) small molecule antagonists: fluorescence cell-based qHTS assay (AID 1347398); details: Potency: AChE activity; outcome: AChE activity; also: nearly all actives have a fitted effect of over 50% in size
Procedure, shortened: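 Cellular AChE inhibition: SH-SY5Y cells treated with test chemical for 30 min at 37 C, then acetylthiocholine hydrolysis followed over 40 min at room temperature via thiocholine-reactive Thiolite Green fluorescence (490/520 nm).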

[4] = molecular target: Acetylcholinesterase (Homo sapiens) (UniProt P22303); assay: Acetylcholinesterase (AChE) small molecule antagonists: enzyme-based qHTS assay with human liver microsomes (AID 1347399); details: Potency: qHTS inhibition; outcome: qHTS inhibition; also: nearly all actives have a fitted effect of over 60% in size
Procedure, shortened: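 Recombinant human AChE (50 mU/mL in the enzyme mix) and human liver microsomes (0.25 mg/mL final) were preincubated with compound and NADPH (0.25 mg/mL final) for 30 min at 37 C. Acetylthiocholine/DTNB was then added; thiocholine was read colorimetrically after 10 min at room temperature.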

Measured: Potency

Chain of Acetylcholinesterase (Homo sapiens) (P22303 whole entry, looked up): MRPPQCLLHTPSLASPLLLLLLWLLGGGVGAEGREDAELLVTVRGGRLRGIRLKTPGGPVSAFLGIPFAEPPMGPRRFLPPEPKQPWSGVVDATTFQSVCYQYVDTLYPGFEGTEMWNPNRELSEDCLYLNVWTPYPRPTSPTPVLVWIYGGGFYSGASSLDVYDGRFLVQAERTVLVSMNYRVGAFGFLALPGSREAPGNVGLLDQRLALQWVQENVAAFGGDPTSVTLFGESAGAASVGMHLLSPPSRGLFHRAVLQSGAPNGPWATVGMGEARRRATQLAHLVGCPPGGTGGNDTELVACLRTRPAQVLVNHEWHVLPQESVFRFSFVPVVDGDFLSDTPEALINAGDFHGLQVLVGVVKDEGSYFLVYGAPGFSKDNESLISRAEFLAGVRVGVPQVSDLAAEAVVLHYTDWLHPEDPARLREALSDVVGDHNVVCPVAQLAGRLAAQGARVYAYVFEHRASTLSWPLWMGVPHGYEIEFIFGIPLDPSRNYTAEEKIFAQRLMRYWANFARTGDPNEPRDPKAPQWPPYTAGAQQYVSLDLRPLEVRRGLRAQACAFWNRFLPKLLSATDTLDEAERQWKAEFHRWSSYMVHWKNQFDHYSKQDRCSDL

O=C(C(=O)c1ccco1)c1ccco1
inactive: all assays above

CCC(OCCCOC)OC(C)=O (configuration not stated)
inactive: all assays above

CC(O)C(C)O (configuration not stated)
inactive: all assays above

O=C1OC[C@H](Cc2cccc(O)c2)[C@H]1Cc1cccc(O)c1
inactive: all assays above

C=CC(C)(CCC=C(C)C)OC(=O)CC(C)C (configuration not stated)
inactive: all assays above

CC(=O)O[C@@H]1CC2CCC1(C)C2(C)C (some centres not stated)
inactive: all assays above

CC/C=C\CCOC(=O)C(C)C
inactive: all assays above

CC(COc1ccccc1)NC(C)C(O)c1ccc(O)cc1 (configuration not stated)
inactive: all assays above

CC1CCC(C(C)(C)O)CC1 (configuration not stated)
inactive: all assays above

CSSc1ccoc1C
inactive: all assays above

O=C[C@H](O)[C@@H](O)[C@H](O)[C@H](O)CO
inactive: all assays above

C(=C\c1ccccc1)/c1ccccc1
inactive: all assays above

COc1ccccc1OCC(O)CN1CCN(CC(=O)Nc2c(C)cccc2C)CC1 (configuration not stated)
inactive: all assays above

CCC(O)C(C)(C)C (configuration not stated)
inactive: all assays above

O=C(O)CNC(=O)c1ccc([N+](=O)[O-])cc1
inactive: all assays above

OCC(O)c1ccccc1 (configuration not stated)
inactive: all assays above

CC(C)(C)c1csc(-c2cc3cc(OCc4ccccc4CC(=O)O)ccc3o2)n1
inactive: all assays above

CN1C(C)(C)CCCC1(C)C
inactive: all assays above

Nc1ccc(F)cc1
inactive: all assays above

CC(C)=CCC/C(C)=C/C#N
inactive: all assays above

C1=COCCC1
inactive: all assays above

OC1CCC(C2CCCCC2)CC1 (configuration not stated)
inactive: all assays above

CC(=O)OC1C2(C)CCC(C2)C1(C)C (configuration not stated)
inactive: all assays above

COC(/C=C(\C)CCC=C(C)C)OC
inactive: all assays above

CCOC(=O)CS
inactive: all assays above

SC1CCCCC1
inactive: all assays above

CCNC(=O)C(C)OC(=O)Nc1ccccc1 (configuration not stated)
inactive: all assays above

CC(C)(C)C1CCCCC1=O (configuration not stated)
inactive: all assays above

CC(=O)c1ccc2c(c1)CCCC2
inactive: all assays above

CCCCCOC(=O)CCCC
inactive: all assays above

CCCCC/C=C\CCC=O
inactive: all assays above

CC(=O)c1c(C)cc(C(C)(C)C)cc1C
inactive: all assays above

CCCCCCOC(=O)CCCCC
inactive: all assays above

CCOc1ccc2ccccc2c1C(=O)N[C@@H]1C(=O)N2[C@@H]1SC(C)(C)[C@@H]2C(=O)O
inactive: all assays above

O=C(OCCc1ccccc1)c1ccccc1
inactive: all assays above

C=CN1CCCCCC1=O
inactive: all assays above

COC(=O)c1ccccc1Cl
inactive: all assays above

COc1cc(Cl)c(OC)cc1N
inactive: all assays above

CC(C)COC(=O)c1ccc(O)cc1
inactive: all assays above

CC(C)c1cccc(C(C)C)c1NC(=O)NS(=O)(=O)c1cc(C(C)(C)O)co1
inactive: all assays above

CCCC(=O)C(CC)Sc1ccoc1C (configuration not stated)
inactive: all assays above

O=C(O)c1ccc(O)c(O)c1
inactive: all assays above

CCCCCCCCC(CO)CCCCCC (configuration not stated)
inactive: all assays above
